# Experimental data as given in ChEMBL document CHEMBL3433997, “St. Jude Leishmania screening dataset” (2016).
# Target: Solute carrier family 2, facilitated glucose transporter member 1 (Homo sapiens) (UniProt P11166)
# Experiment: ST_JUDE_LEISH: Cytotoxicity at 2uM final concentration against transgenic Leishmania Mexicana promastigotes LmGLUT1 that are glucose transport deficient and complemented with the human glucose transporter GLUT1. Activity is measured by DNA content using SYBR green in vitro
# Type: functional
# Chain of Solute carrier family 2, facilitated glucose transporter member 1 (Homo sapiens) (P11166 whole entry): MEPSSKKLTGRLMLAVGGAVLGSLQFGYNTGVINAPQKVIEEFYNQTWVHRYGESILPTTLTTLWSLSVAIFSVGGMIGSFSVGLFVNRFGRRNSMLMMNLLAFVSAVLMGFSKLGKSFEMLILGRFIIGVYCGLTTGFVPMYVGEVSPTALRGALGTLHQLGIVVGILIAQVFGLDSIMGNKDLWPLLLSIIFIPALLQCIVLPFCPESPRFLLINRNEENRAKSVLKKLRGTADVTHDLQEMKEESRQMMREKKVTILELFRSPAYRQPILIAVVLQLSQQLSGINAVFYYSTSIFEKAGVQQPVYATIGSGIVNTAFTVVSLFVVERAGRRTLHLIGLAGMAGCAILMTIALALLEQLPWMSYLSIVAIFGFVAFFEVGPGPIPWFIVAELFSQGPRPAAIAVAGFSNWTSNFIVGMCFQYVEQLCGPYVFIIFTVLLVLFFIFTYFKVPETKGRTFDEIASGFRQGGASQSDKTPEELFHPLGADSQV
row,Structure (SMILES),inhibition
1,O=C(Nc1cccc(-c2cccc(-c3nc4cc(C(F)(F)F)ccc4[nH]3)c2)c1)c1csnn1,12.8%
2,O=C(O[C@@H]1CN[C@H](C#Cc2cc3ncnc(Nc4ccc5c(cnn5Cc5cccc(F)c5)c4)c3s2)C1)N1CCCC1,1.37%
3,Cc1cccc(C)c1CNc1nc(N2CCOCC2)cc2c(C)c(C)[nH]c12,3.7%
4,COc1ccc(-c2ccc(NC(=O)c3ccc(Cl)cc3)cc2)cc1CN(C)CCN(C)C,9.47%
5,COc1ccc(C=NN=c2c3ccccc3[nH]c3ccccc23)c2ccccc12,6.42%
6,O=C(Nc1ccc(Cn2ncc(N3CCCNCC3)c(Cl)c2=O)cc1)Nc1cccc(C(F)(F)F)c1,0.62%
7,Nc1c(-c2ccc(C(=O)NCCNCc3ccccc3)cc2)cnn1-c1ccc(C(F)(F)F)cc1,3.28%
8,c1cc(Nc2nccc(-c3cnn4ncccc34)n2)cc(-c2cnco2)c1,35.9%
9,COc1ccc2ncc(F)c(CCN3CCC(NCc4cc(C)c5c(c4)OCCO5)CC3)c2n1,11.1%
10,CC(CNc1nc(NCC(c2ccccc2)c2ccccc2)c2nc[nH]c2n1)c1ccccc1 (centres undefined),3.92%
11,CC(C)c1cccc(C(C)C)c1NC(=O)NNC(=O)c1ccc(CCN2CCC(c3nc(COCC(F)(F)F)c(-c4ccc(F)cc4)o3)CC2)cc1,10.8%
12,Cc1cc([N+](=O)[O-])ccc1N1CCN(CCCCNC(=O)c2ccc(NC(=O)c3ccc(Cl)cc3)cc2)CC1,4.75%
13,N=C(N)Nc1nc(-c2ccc(NCc3ccc(CNc4cccc(-c5csc(NC(=N)N)n5)c4)cc3)cc2)cs1,0.36%
14,CN(C)c1ccc(CN2CCC(CNC(=O)c3cc(-c4ccccc4F)cs3)C2)cc1 (centres undefined),1.96%
